PubChem BioAssay (Tox21)
Several values for one entry are separate records, joined by “and”; a condition that tells them apart may be missing. Identical values can stand only once. Results filed as inconclusive are left out. Some structures have more than one record in an assay (separate samples or runs), and their calls can disagree. Activity calls are given as the source filed them. Unless noted, the call rests on the fitted dose curve; in most records, active means well fitted curve in the direction sought with a large enough effect in the repeat runs; inconclusive means weak or mixed curves; inactive means no such curve, though single readings can be large; an effect the other way counts as inactive or inconclusive.

Columns and labels:
[1] = qHTS assay to identify small molecule antagonists of the glucocorticoid receptor (GR) signaling pathway - cell viability counter screen (AID 720693); further: nearly all actives have a fitted effect of over 55% in size; further: potency means the concentration at half of the fitted maximal effect
[2] = qHTS assay for identifying genotoxic compounds that show differential cytotoxicity against isogenic chicken DT40 cell lines with known DNA damage response pathways - wild type cell line (AID 743012); further: nearly all actives have a fitted effect of over 60% in size; further: potency means the concentration at half of the fitted maximal effect
Procedure, shortened: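 Wild type DT40, 300 cells/well, ~0.5 h settle at 37 C/5% CO2; compounds in DMSO added by pintool; 40 h at 37 C/5% CO2; CellTiter-Glo, 30 min RT; luminescence.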

[3] = qHTS assay for identifying genotoxic compounds that show differential cytotoxicity against isogenic chicken DT40 cell lines with known DNA damage response pathways - Rev3 mutant cell line (AID 743014); further: nearly all actives have a fitted effect of over 55% in size; further: potency means the concentration at half of the fitted maximal effect
[4] = qHTS assay for identifying genotoxic compounds that show differential cytotoxicity against isogenic chicken DT40 cell lines with known DNA damage response pathways - Rad54/Ku70 mutant cell line (AID 743015); further: nearly all actives have a fitted effect of over 60% in size; further: potency means the concentration at half of the fitted maximal effect
[5] = qHTS assay to identify small molecule antagonists of the androgen receptor (AR) signaling pathway - cell viability counter screen (AID 743033; further: nearly all actives have a fitted effect of over 45% in size; further: potency means the concentration at half of the fitted maximal effect)
[6] = qHTS assay to identify small molecule antagonists of the androgen receptor (AR) signaling pathway using the MDA cell line - cell viability counter screen (AID 743041; further: nearly all actives have a fitted effect of over 45% in size; further: potency means the concentration at half of the fitted maximal effect)
Procedure, shortened: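 Same-well cytotoxicity was assessed by CellTiter-Fluor in MDA-kb2 AR-luc cells after 16 h of compound treatment under R1881 agonism.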

[7] = qHTS assay to identify small molecule antagonists of the thyroid receptor (TR) signaling pathway - cell viability counter screen (AID 743064); further: nearly all actives have a fitted effect of over 50% in size; further: potency means the concentration at half of the fitted maximal effect
Procedure, shortened: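 Same-well viability check: GH3.TRE-Luc cells stimulated with 1 nM T3 alongside test compound for 23.5 h, followed by CellTiter-Fluor fluorescence.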

[8] = qHTS assay to identify small molecule antagonists of the thyroid receptor (TR) signaling pathway (AID 743065); further: nearly all actives have a fitted effect of over 55% in size; further: potency means the concentration at half of the fitted maximal effect
Procedure, shortened: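 GH3.TRE-Luc rat pituitary cells (two TREs driving luciferase) were dosed with compound, then stimulated with 1 nM T3 (final) for 23.5 h at 37 C. ONE-Glo luminescence was the read-out, with CellTiter-Fluor fluorescence as the cytotoxicity counter-screen.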

[9] = system: thyroid hormone receptor (rat, GH3 cells); assay: qHTS assay to identify small molecule agonists of the thyroid receptor (TR) signaling pathway (AID 743066; calls by dose curve)
[10] = biological target: Estrogen receptor (Homo sapiens) (UniProt P03372); assay: qHTS assay to identify small molecule antagonists of the estrogen receptor alpha (ER-alpha) signaling pathway (AID 743069; active means well fitted curve in the direction sought with a large enough effect in the signal ratio in the repeat runs, not every such curve was filed as active; the % refers to the signal ratio)
Procedure, shortened: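 Reporter cells (ER-alpha-bla, HEK293 background) are conditioned overnight in stripped-serum medium (2% charcoal-stripped FBS). Compound and 17beta-estradiol exposure runs 18 hr at 37C, 5% CO2.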

[11] = qHTS assay to identify small molecule antagonists of the estrogen receptor alpha (ER-alpha) signaling pathway - cell viability counter screen (AID 743074; calls by dose curve;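 further: HEK293 cells carrying ER-alpha-UAS-bla reporter stimulated with 17beta-estradiol; nearly all actives have a fitted effect of over 45% in size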; further: potency means the concentration at half of the fitted maximal effect)
[12] = biological target: Estrogen receptor (Homo sapiens) (UniProt P03372); assay: qHTS assay to identify small molecule agonists of the estrogen receptor alpha (ER-alpha) signaling pathway (AID 743075; calls by dose curve;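 further: HEK293 GripTite cells with ER-alpha and UAS-driven beta-lactamase reporter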)
[13] = biological target: Estrogen receptor (Homo sapiens) (UniProt P03372); assay: qHTS assay to identify small molecule agonists of the estrogen receptor alpha (ER-alpha) signaling pathway using the BG1 cell line (AID 743079); further: nearly all actives have a fitted effect of over 20% in size
[14] = qHTS assay to identify small molecule antagonists of the estrogen receptor alpha (ER-alpha) signaling pathway using the BG1 cell line (AID 743080; calls by dose curve;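 further: BG1 cells stimulated with 17beta-estradiol alongside compound; nearly all actives have a fitted effect of over 25% in size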); conditions: BG1Luc4E2 ERE-luciferase antagonist mode, luminescence; activity change, negative = inhibition: at 70.3 µM (top of the series)
Procedure, shortened: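 Luminescence from a 4×ERE-luciferase reporter in BG1-Luc-4E2 cells served as read-out. Cells, pre-cultured 5 days in stripped-serum phenol-red-free medium, were exposed to compound with 17beta-estradiol co-stimulation for 21.5 h at 37 C.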

[15] = qHTS assay to identify small molecule antagonists of the estrogen receptor alpha (ER-alpha) signaling pathway using the BG1 cell line - cell viability counter screen (AID 743081);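 further: compound given together with 17beta-estradiol as the ER stimulus; nearly all actives have a fitted effect of over 45% in size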
[16] = biological target: Aromatase (Homo sapiens) (UniProt P11511); assay: qHTS assay to identify aromatase inhibitors (AID 743083); further: nearly all actives have a fitted effect of over 55% in size
[17] = biological target: Androgen receptor (Homo sapiens) (UniProt P10275); assay: qHTS assay to identify small molecule agonists of the androgen receptor (AR) signaling pathway using the MDA cell line (AID 743040; further: nearly all actives have a fitted effect of over 20% in size)
Procedure, shortened: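 Human breast carcinoma MDA-kb2 reporter cells (MMTV-luc, AR/GR elements) were treated for 16 h at 37C in 0% CO2 following a 5 h settling period. Signal was quantified by ONE-Glo luminescence.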

[18] = biological target: Androgen receptor (Homo sapiens) (UniProt P10275); assay: qHTS assay to identify small molecule antagonists of the androgen receptor (AR) signaling pathway using the MDA cell line (AID 743042; further: nearly all actives have a fitted effect of over 55% in size; further: potency means the concentration at half of the fitted maximal effect)
Procedure, shortened: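 MDA-kb2 breast carcinoma cells carrying MMTV-luciferase (AR/GR responsive) were co-treated with compounds and the agonist R1881 for 16 h at 37C. Inhibition read as ONE-Glo luminescence; CellTiter-Fluor fluorescence measured in parallel for cytotoxicity.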

[19] = biological target: Androgen receptor (Homo sapiens) (UniProt P10275); assay: qHTS assay to identify small molecule antagonists of the androgen receptor (AR) signaling pathway (AID 743035; active means well fitted inhibition curve with a large enough effect in the signal ratio in the repeat runs, not every such curve was filed as active; the % refers to the signal ratio)
Procedure, shortened: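 Fluorescence from a beta-lactamase FRET substrate (LiveBLAzer B/G, 2 h, room temperature) measured inhibition of R1881-stimulated signaling in GeneBLAzer AR-UAS-bla HEK293 cells exposed to compound for 16 h at 37C.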

[20] = biological target: Androgen receptor (Homo sapiens) (UniProt P10275); assay: qHTS assay to identify small molecule agonists of the androgen receptor (AR) signaling pathway (AID 743036; active means well fitted activation curve with a large enough effect in the signal ratio in the repeat runs, with a control signal flat, not every such curve was filed as active; the % refers to the signal ratio)
Procedure, shortened: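 Agonist activity was scored by beta-lactamase reporter fluorescence in stably transfected HEK293 cells exposed to compounds for 16 h at 37C and 5% CO2. Substrate loading took 2 h at room temperature.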

Measured: Potency

Sequence of Aromatase (Homo sapiens) (P11511 whole entry, looked up): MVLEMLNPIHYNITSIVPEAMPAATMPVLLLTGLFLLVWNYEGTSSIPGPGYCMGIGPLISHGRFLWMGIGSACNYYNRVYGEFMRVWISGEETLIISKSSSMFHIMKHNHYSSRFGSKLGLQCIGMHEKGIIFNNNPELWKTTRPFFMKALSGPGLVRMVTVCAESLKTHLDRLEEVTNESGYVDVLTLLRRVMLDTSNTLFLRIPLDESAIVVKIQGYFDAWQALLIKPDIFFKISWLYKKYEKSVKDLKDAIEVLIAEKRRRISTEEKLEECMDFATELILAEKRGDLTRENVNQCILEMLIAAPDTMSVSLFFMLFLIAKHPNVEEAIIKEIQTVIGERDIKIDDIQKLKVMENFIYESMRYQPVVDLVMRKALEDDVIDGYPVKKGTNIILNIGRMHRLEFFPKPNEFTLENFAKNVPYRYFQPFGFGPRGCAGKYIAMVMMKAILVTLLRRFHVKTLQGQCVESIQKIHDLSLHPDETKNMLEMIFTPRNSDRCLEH
Sequence of Estrogen receptor (Homo sapiens) (P03372 whole entry, looked up): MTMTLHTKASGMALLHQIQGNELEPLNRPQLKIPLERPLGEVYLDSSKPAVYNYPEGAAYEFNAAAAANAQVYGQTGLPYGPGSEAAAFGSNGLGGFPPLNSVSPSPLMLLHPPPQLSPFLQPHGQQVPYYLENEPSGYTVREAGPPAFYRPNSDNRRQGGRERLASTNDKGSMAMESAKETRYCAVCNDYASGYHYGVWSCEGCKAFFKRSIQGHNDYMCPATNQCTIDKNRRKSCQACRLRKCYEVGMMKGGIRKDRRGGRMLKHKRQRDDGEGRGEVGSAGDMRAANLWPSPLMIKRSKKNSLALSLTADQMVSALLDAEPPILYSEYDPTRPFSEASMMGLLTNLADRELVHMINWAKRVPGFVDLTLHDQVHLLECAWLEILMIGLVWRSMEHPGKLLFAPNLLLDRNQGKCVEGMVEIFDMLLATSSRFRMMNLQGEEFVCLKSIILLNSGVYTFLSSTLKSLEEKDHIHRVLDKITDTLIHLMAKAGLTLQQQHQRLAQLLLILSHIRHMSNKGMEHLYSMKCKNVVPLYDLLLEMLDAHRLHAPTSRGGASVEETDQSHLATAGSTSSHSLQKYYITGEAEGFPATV
Sequence of Androgen receptor (Homo sapiens) (P10275 whole entry, looked up): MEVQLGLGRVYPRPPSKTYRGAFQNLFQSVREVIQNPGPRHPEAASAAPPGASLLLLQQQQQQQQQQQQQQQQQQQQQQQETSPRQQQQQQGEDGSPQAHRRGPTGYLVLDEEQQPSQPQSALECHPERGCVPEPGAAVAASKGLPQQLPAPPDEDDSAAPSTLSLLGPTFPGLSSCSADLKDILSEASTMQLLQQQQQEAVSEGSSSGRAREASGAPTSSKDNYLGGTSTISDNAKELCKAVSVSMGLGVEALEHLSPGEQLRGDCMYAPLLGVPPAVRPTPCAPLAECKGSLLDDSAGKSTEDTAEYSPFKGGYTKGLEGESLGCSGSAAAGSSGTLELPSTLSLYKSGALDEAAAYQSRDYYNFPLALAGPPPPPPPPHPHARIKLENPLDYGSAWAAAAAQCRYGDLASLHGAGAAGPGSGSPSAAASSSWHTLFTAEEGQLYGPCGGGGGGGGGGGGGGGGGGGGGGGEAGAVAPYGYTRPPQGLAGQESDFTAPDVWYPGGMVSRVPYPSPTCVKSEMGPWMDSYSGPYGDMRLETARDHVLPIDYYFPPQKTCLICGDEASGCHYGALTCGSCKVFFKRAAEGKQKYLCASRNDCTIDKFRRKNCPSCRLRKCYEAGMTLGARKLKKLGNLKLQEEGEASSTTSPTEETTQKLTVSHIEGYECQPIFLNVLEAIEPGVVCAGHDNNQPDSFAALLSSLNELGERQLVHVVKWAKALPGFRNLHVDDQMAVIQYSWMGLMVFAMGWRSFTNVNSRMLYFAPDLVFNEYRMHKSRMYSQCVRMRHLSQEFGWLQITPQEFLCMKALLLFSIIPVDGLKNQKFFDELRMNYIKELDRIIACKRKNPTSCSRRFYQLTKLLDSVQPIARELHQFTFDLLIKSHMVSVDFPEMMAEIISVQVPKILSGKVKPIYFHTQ

CCOC(N)=O
inactive: [1] | [2] | [3] | [4] | [5] | [6] | [7] | [8] | [9] | [10] | [11] | [12] | [13] | [14] | [15] | [16]

C1CCC(C(CC2CCCCN2)C2CCCCC2)CC1 (centres undefined)
inactive: [17]
active: [1] 21.3 µM | [2] 2.66 µM | [3] 4.73 µM | [4] 5.96 µM | [5] 23.9 µM | [6] 18.8 µM | [18] 13.3 µM | [7] 4.73 µM | [8] 5.96 µM | [11] 21.3 µM

CC12CCC(CC1)C(C)(C)O2
inactive: [1] | [2] | [3] | [4] | [5] | [6] | [7] | [8] | [9] | [10] | [11] | [12] | [13] | [14] | [15] | [16]

CN(C)C(=O)Nc1ccc(Cl)c(Cl)c1
inactive and 54.5 µM (active): [3]
inactive: [1] | [2] | [4] | [5] | [19] | [20] | [17] | [6] | [18] | [7] | [8] | [9] | [10] | [11] | [12] | [13] | [14] | [15] | [16]

Cc1ncc([N+](=O)[O-])n1CCO
inactive: [1] | [2] | [3] | [5] | [6] | [7] | [8] | [9] | [10] | [11] | [12] | [13] | [14] | [15] | [16]
inactive and 61.1 µM (active): [4]
